Sampled rows, rich in hits. Any-hit rate of the full collection: about 21%.
Pf growth 96h: inhibits malaria parasite growth, 96 h; P. falciparum luciferase reporter growth, 96 h; Potency, µM (series often up to 28.7 µM), for the others: at the highest dose activity change, negative = inhibition, hits mostly inhibitors; hit rate 6.9% among 320,000; note: potency is the fitted concentration of half-maximal effect; % is set by controls: 0 for no effect and ±100 for the full control effect
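Readout is luminescence from an integrated firefly luciferase in P. falciparum. Red cells, 2% hematocrit and 0.05% parasitemia final, were cultured with compound through two parasite generations (96 hours) at 37 C, 5% CO2.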
NS1 function inh: inhibitors of influenza NS1 protein function. hit rate 0.4% among 270,000. Potency, µM (top dose mostly 46.1 µM), inactives show at the highest dose activity, positive = more growth. AID 2326; calls by dose curve; note: potency is the fitted concentration of half-maximal effect; actives are rising curves; nearly all actives have a fitted effect of over 50% in size
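OD600 was taken as the measure of yeast growth restored by compound in an NS1-expressing S. cerevisiae strain. Cells had been washed out of glucose medium and diluted 1:100 into galactose -URA medium, pH 6.0.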
Sm TGR block: blocks Schistosoma mansoni thioredoxin glutathione reductase; Q962Y6; purified TGR, DTNB reduction, TNB absorbance 405 nm; Potency, µM (highest dose often 114 µM), inactives show top-dose activity change, negative = inhibition, hits mostly inhibitors; hit rate 3% among 360,000; AID 485364; note: potency is the fitted concentration of half-maximal effect; % is set by controls: 0 for no effect and ±100 for the full control effect; nearly all actives have a fitted effect of over 60% in size
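TGR 20 nM + NADPH 100 uM (dispensed conc.), cpd preinc 15 min RT; start with NADPH (500 uM addition) then DTNB (15 mM addition). Kinetic TNB absorbance, 405 nm filter. Four-parameter Hill fit across titration.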
Pf growth 48h: P. falciparum growth inhibition at 48 hours (one generation) | P. falciparum luciferase growth in erythrocytes, 48 h | Potency, µM (top dose mostly 28.7 µM), inactives show at the top dose activity change, negative = inhibition, most hits filed as inhibitors | hit rate 5.9% among 310,000 | AID 504832; note: potency is the fitted concentration of half-maximal effect; % is set by controls: 0 for no effect and ±100 for the full control effect
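A one-generation exposure of luciferase-tagged malaria parasites in RPMI 1640/Albumax erythrocyte culture, 37 C and 5% CO2. Inhibition is inferred from decreased luminescence after adding detection reagent.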
CHX counter: counter-screen for Shiga toxin inhibitors: cycloheximide protein synthesis inhibition; cell reporter, cycloheximide protein synthesis inhibition counterscreen; max response, %; hit rate 12% among 300,000; in the data active = max response mostly above about 13%, no sharp cut-off; inactive = mostly below about 14%; note: read at 38.3 µM for the half of the compounds with a filed dose; 0% is about no effect
Shiga inhibitor: blocks Shiga toxin action in Vero cells; hit rate 9.2% among 290,000; AID 2315; inhibition, % at 38.7 µM; Vero cells, Shiga toxin protein synthesis inhibition reporter; in the data active = inhibition mostly above about 28%, no sharp cut-off; inactive = mostly below about 43%; note: 0% is about no effect
* marks the source's active call; other numbers are inactive results; u = inconclusive; x = no result shown; [ ] = another dose, or the depositor's remark. Unless noted, calls come from the whole dose curve; as a rule, active = well fitted curve in the direction sought with a large enough effect; inconclusive = small, poorly fitted or top-dose-only effect, or another doubt; inactive = no such curve, though single readings can be large; an effect the other way counts as inactive or inconclusive.

SMILES | Pf growth 96h | NS1 function inh | Sm TGR block | Pf growth 48h | CHX counter | Shiga inhibitor
O=C(NC1CCCCC1)C1CCN(S(=O)(=O)c2cccc3nonc23)CC1 | -21.6% | 7.4% | 0.2% | 10.1% | -1.9 | -13.0
O=C(CSc1ncc2c(n1)-c1ccccc1N(Cc1ccc(F)cc1)S2(=O)=O)c1ccc(Br)cc1 | x | x | -8.5% | x | x | x
CCCOc1ccc(C(=O)Nc2nonc2-c2ccc(OCC)cc2)cc1 | x | x | -3.5% | x | x | x
Cc1cc(C)cc(NC(=S)NC2CC3CCCC(C2)N3C2CC2)c1 (stereo not given) | -0.5% | 2.4% | x | u | 1.1 | -3.3
CCOC(=O)N1CCN(C(=O)CSc2nc3c([nH]c4ccccc43)c(=O)n2CCOC)CC1 | 11.7µM* | -3.0% | -9.8% | u | -1.0 | -5.0
CCOC(=O)N1CCC(NC(=O)CS(=O)Cc2nc(-c3ccc(OC)c(OC)c3)oc2C)CC1 (stereo not given) | u | -7.0% | u | u | -3.8 | -12.6
Cc1ccccc1C1c2[nH]c3ccccc3c2C[C@H]2C(=O)N(c3ccccc3C(=O)NCCN3CCOCC3)C(=O)N12 (stereo not given in full) | u | 5.9% | 2.2% | u | -4.1 | -2.1
Cc1ccc(C(=O)NC(=S)NNS(=O)(=O)c2ccccc2)cc1 | u | -46.6% | 12.6µM* | -11.3% | -1.6 | -3.1
Cc1cc(S(=O)(=O)Nc2ccc(-c3ccc(N4CCCCCC4)nn3)cc2)c(C)cc1Cl | x | x | 7.5% | x | x | x
COc1cc(/C=C/C(=O)Nc2ccc3[nH]c(=O)[nH]c3c2)cc(OC)c1OC | -10.4% | 9.6% | -15.4% | 10.4µM* | 1.6 | -2.5
O=P(O)(O)O[C@@H]1[C@H](O)[C@H](O)[C@@H](OP(=O)(O)O)[C@H](OP(=O)(O)O)[C@H]1O | x | x | x | x | 1.3 | -3.6
COc1ccc([N+](=O)[O-])cc1NC(=O)Nc1ccccc1 | -0.4% | 11.1% | 7.7% | -0.2% | -1.9 | -2.6
CCc1ccc(C(=O)CC2(O)C(=O)N(CN3CCOCC3)c3ccccc32)cc1 (stereo not given) | u | u | 2.2% | 29.9% | 19.0* | 29.8
Cc1cc(OC(C)C(=O)NCc2cccnc2)c2c(C)cc(=O)oc2c1 (stereo not given) | u | -6.9% | 15.0% | u | -6.2 | -4.8
CC(C)c1ccc(CNc2ncccn2)cc1 | 12.1% | -4.2% | -18.2% | 87.5% | 39.5* | 41.7*
Clc1ccc(SCc2cn3ccsc3n2)cc1 | 10.4µM* | -104.4% | 0.0% | -19.6% | 50.6* | 70.2
C=CCOc1ccc(/C=C/C(=O)OCC(=O)NCc2cccs2)cc1 | 40.2% | x | 0.2% | 33.8% | x | x
O=C1N/C(=C\c2ccc(O)cc2)C(O)=C1C=NCc1ccccc1 | 12.3% | -6.2% | -3.9% | u | 15.9* | 14.4
CCc1ccccc1NC(=O)c1cc(-c2ccc(OC)cc2)on1 | u | 2.6% | -17.7% | 34.5% | -0.6 | 1.5
Cc1ccc(OCC(=O)N2CCOCC2)cc1C | 33.1% | -1.6% | 0.4% | 43.0% | 30.8* | 44.3*
COc1ccc(-c2nn(-c3ccccc3)cc2CO)cc1OC | -11.6% | -8.2% | 0.2% | 13.1µM* | 1.6 | -11.1
Cc1ccc(C)c(CN2C(=O)C3CCCN3c3ccc(C#N)cc32)c1 (stereo not given) | 9.28µM* | 24.4% | u | u | -1.1 | -18.8
Cc1cccc(NC(=S)NC2CC3CCCC(C2)N3Cc2cccs2)c1C (stereo not given) | 5.86µM* | -9.2% | -21.7% | u | -1.3 | -13.6
COc1cc(NC(=O)C2CCC(CNc3c(N4CCC(C)CC4)c(=O)c3=O)CC2)cc(OC)c1 (stereo not given) | -26.6% | 17.4% | 4.7% | x | -7.8 | -12.4
O=C(Cn1nnc2ccccc21)NCc1ccccc1 | -4.3% | 3.6% | 6.9% | 298.5% | 59.8* | 63.9*
SMILES | Pf growth 96h | NS1 function inh | Sm TGR block | Pf growth 48h | CHX counter | Shiga inhibitor
CCCC(=O)c1ccc(N2CCN(S(=O)(=O)c3ccccc3)CC2)c(F)c1 | 24.0% | -8.0% | 3.2% | u | 1.1 | -5.2
O=C(OCCN1CCOCC1)c1cccc(F)c1 | u | 4.4% | 15.2% | 337.1% | 6.5 | 35.6
CCC(=O)c1cc2c(cc1NC(=O)c1ccccc1)OCCO2 | 46.5% | -49.1% | 2.6% | x | 1.0 | -2.4
O=C(Oc1ccc2c(c1)OCO2)c1ccc(F)cc1Cl | u | -42.1% | 0.8% | 10.6% | 72.2* | 137.1*
COc1ccc(NC(=O)COc2cccc3c2CCN(Cc2cccnc2)C3=O)c(OC)c1 | 1.31µM* | 13.5% | -28.4% | 5.22µM* | -2.2 | -28.6
C=CCOC(=O)C1=C(C)NC(=O)NC1c1ccc(OCC)cc1 (stereo not given) | 8.9% | 12.1% | 6.3% | u | -2.2 | -4.0
O=C(CN1CCc2ccccc2C1)Nc1ccccc1Cl | u | -14.1% | 17.3% | -8.5% | -1.3 | -11.9
Cc1ccc(SCc2nc(-c3ccncc3)no2)cc1 | 1.6% | -8.9% | -3.8% | u | 20.4* | 66.3*
Cc1nc(C(N)=O)c(N)n1CCc1ccccc1 | 26.5% | 0.8% | u | 5.4% | 10.1 | 16.5
CC(C)c1ccc(C(C(=O)NC2CCCCC2)N(C(=O)c2csnn2)C2CC2)cc1 (stereo not given) | 10.9% | 9.2% | -8.0% | 13.1µM* | -6.1 | -7.1
CC(=O)c1ccc2c(c1)N(C)c1ccccc1S2 | 9.8% | -3.1% | -23.5% | 22.7% | 15.2* | 15.4*
CC(OC(=O)c1cccc(S(=O)(=O)N2CCN(C)CC2)c1)C(=O)Nc1ccc(C(N)=O)cc1 (stereo not given) | 25.6% | x | -2.3% | 1.3% | x | x
CCC(=O)Nc1ccc(NC(=S)Nc2ccccc2)cc1 | 11.7µM* | 6.2% | -24.1% | 26.0% | -6.0 | -17.6
Cc1ccc(NC(=O)COc2ccc(CCO)cc2-n2nc3ccccc3n2)cc1C | u | 16.8% | -3.9% | -23.9% | -2.6 | -4.3
c1ccc2c(c1)[nH]c1c(NCC3CCCO3)ncnc12 (stereo not given) | u | -5.2% | 3.8% | u | -4.0 | -5.4
COc1ccc(Nc2cc(C(=O)N3CCc4ccccc4C3)c3ccccc3n2)c(OC)c1 | 19.6% | x | 14.1% | 13.1µM* | 8.9 | 16.6
COc1ccccc1N1CCN(C(CNC(=O)C(=O)NCCc2ccccc2)c2cccnc2)CC1 (stereo not given) | x | x | 1.8% | x | x | x
Cc1cc(C(=O)N2CC=C(c3ccccc3)CC2)c2ccccc2n1 | -0.9% | x | -0.5% | u | x | x
O=C1c2ccccc2S(=O)(=O)N1CCOc1ccccc1 | 59.4% | 6.4% | -17.4% | 33.2% | 34.9* | 55.8
Cc1cccc(C)c1OCC(=O)Nc1ccccc1N1CCCCC1 | u | 13.6% | 11.0% | 11.7µM* | -1.1 | 10.2
